Test results taken from PubChem BioAssay (NCI).
This is part of a sample that, as a whole, favours compounds with a hit. Of some 79,000 tested, about 15% had one in any assay. Calls of active or inactive are those of the source. Cut-off read from the data, not from the text of the source: active = growth inhibition above about 70%; inactive = the rest.

Legend:
[1] = NCI Yeast Anticancer Drug Screen. Data for the rad52 strain (AID 147);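 note: 0% = growth of vehicle-treated control cultures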; conditions: S. cerevisiae rad52 mutant growth inhibition, active compounds read high
Procedure, shortened: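 Inhibition of yeast growth, referenced to vehicle controls, was the measured output for a strain with defective DNA damage repair.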

[2] = NCI Yeast Anticancer Drug Screen. Data for the rad50EPP+ strain (AID 151);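 note: 0% = growth of vehicle-treated control cultures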; conditions: S. cerevisiae rad50 mutant strain, active compounds read high
Procedure, shortened: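 Genetically defined yeast (rad50EPP+, DNA damage repair alteration) is grown with compound, and inhibition of growth is expressed relative to vehicle-treated controls.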

[3] = NCI Yeast Anticancer Drug Screen. Data for the mgt1 strain (AID 153); conditions: S. cerevisiae mgt1 mutant growth inhibition, active compounds read high
Procedure, shortened: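 In the mgt1 strain, test compounds were added and growth inhibition was determined relative to vehicle-treated controls.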

[4] = NCI Yeast Anticancer Drug Screen. Data for the rad50 strain (AID 155);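 note: 0% = growth of vehicle-only cultures of the same strain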; conditions: S. cerevisiae rad50 strain growth inhibition, active compounds read high
Procedure, shortened: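 Yeast carrying a defined DNA repair defect were exposed to test compounds, and growth was compared with vehicle-treated controls to give percent inhibition.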

[5] = NCI Yeast Anticancer Drug Screen. Data for the mec2-1 strain (AID 157); conditions: S. cerevisiae mec2-1 strain, active compounds read high
Procedure, shortened: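 Each compound was tested on mec2-1 yeast, a strain altered in DNA damage repair or cell cycle control. Growth inhibition is reported relative to vehicle.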

[6] = NCI Yeast Anticancer Drug Screen. Data for the rad14 strain (AID 159);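 note: 0% = growth of vehicle-treated control cultures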; conditions: S. cerevisiae rad14 strain growth inhibition, active compounds read high
Procedure, shortened: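 Yeast cells carrying a defined DNA-repair defect were exposed to compounds, and growth inhibition was calculated relative to vehicle-treated control cultures.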

[7] = NCI Yeast Anticancer Drug Screen. Data for the sgs1 mgt1 strain (AID 161);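 note: 0% = growth of cultures given vehicle only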; conditions: S. cerevisiae sgs1 mgt1 strain, active compounds read high
Procedure, shortened: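 Mutant yeast exposed to compound; growth scored against vehicle-only wells.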

[8] = NCI Yeast Anticancer Drug Screen. Data for the CLN2oe strain (AID 163);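 note: 0% = growth of vehicle-only control cultures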; conditions: S. cerevisiae CLN2oe strain, active compounds read high
Procedure, shortened: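 First, the altered yeast strain was treated with each compound; second, its growth was measured; finally, inhibition was derived by comparison with vehicle controls.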

[9] = NCI Yeast Anticancer Drug Screen. Data for the cln2 rad14 strain (AID 165);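 note: 0% = growth equal to vehicle treated cultures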; conditions: S. cerevisiae cln2 rad14 strain, active compounds read high
Procedure, shortened: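 Test compounds were added to cln2 rad14 yeast cultures; inhibition of growth was then determined by comparison with vehicle treatment.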

[10] = NCI Yeast Anticancer Drug Screen. Data for the bub3 strain (AID 167); conditions: S. cerevisiae bub3 mutant strain, active compounds read high
Procedure, shortened: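 Compounds were applied to a genetically altered yeast strain carrying a cell-cycle control defect. Growth inhibition was scored against vehicle-treated controls.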

[11] = NCI Yeast Anticancer Drug Screen. Data for the mlh1 strain (AID 171);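 note: 0% = growth of vehicle-treated control cultures of the same strain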; conditions: S. cerevisiae mlh1 strain growth inhibition, active compounds read high
Procedure, shortened: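 Inhibition values reflect reduced yeast growth in the presence of compound, referenced to vehicle controls, using a strain chosen for its alteration in DNA repair or cell cycle control.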

[12] = NCI Yeast Anticancer Drug Screen. Data for the mlh1 rad18 strain (AID 175); conditions: S. cerevisiae mlh1 rad18 strain growth inhibition, active compounds read high
Procedure, shortened: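 Inhibition values reflect reduced growth of mutant yeast versus vehicle-treated controls following compound exposure; the mutations affect DNA damage repair.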

[13] = NCI Yeast Anticancer Drug Screen. Data for the rad18 strain (AID 177); conditions: S. cerevisiae rad18 mutant growth inhibition, active compounds read high
Procedure, shortened: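 Steps: expose repair-mutant yeast to compound; measure growth; express as inhibition relative to vehicle control.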

[14] = NCI Yeast Anticancer Drug Screen. Data for the wt1 strain (AID 149);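 note: 0% = growth of vehicle-treated wt1 cultures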; conditions: S. cerevisiae wt1 strain (SPY 50644) growth inhibition, active compounds read high
Procedure, shortened: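 Yeast wt1 strain exposed to compounds; growth inhibition measured relative to vehicle-treated controls.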

[15] = NCI Yeast Anticancer Drug Screen. Data for the wt2 strain (AID 169);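 note: 0% = growth of vehicle-treated yeast cultures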; conditions: S. cerevisiae wt2 strain growth inhibition, active compounds read high
Procedure, shortened: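 The panel's yeast strains carry defined changes in DNA repair or cell cycle genes. Each strain is grown with compound, and growth loss is scored relative to vehicle.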

[16] = NCI Yeast Anticancer Drug Screen. Data for the sgs1 strain (AID 173);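 note: 0% = growth of vehicle-only control cultures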; conditions: S. cerevisiae sgs1 mutant, active compounds read high
Procedure, shortened: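 Vehicle-treated cultures served as reference for growth inhibition of a yeast strain altered in DNA damage repair or cell cycle control after compound exposure.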

[17] = at 5.0 µM (retest, dose inferred, filed as 0.5)
[18] = at 50.0 µM (retest, dose inferred, filed as 5.0)

Measured: growth inhibition

CC(=O)Oc1ccc2c(c1)Cc1cc(N=C3C=CC(=O)O3)ccc1-2
active: [1]; at 11.0 µM 98% | [1]; at 33.0 µM 98% | [1]; at 100.0 µM 94% | [2]; at 1.2 µM 78% | [2]; at 3.7 µM 96% | [2]; at 11.0 µM 99% | [2]; at 33.0 µM 98% | [2]; at 100.0 µM 93% | [3]; at 11.0 µM 99% | [3]; at 33.0 µM 99% | [3]; at 100.0 µM 96% | [4]; at 11.0 µM 97% | [4]; at 33.0 µM 98% | [4]; [18] 99% | [4]; at 50.0 µM 99.5% | [4]; at 100.0 µM 92% | [5]; [17] 72% | [5]; at 11.0 µM 98% | [5]; at 33.0 µM 99% | [5]; [18] 99% | [5]; at 50.0 µM 99.4% | [5]; at 100.0 µM 96% | [6]; at 11.0 µM 99% | [6]; at 33.0 µM 99% | [6]; at 100.0 µM 95% | [7]; [18] 99% | [7]; at 50.0 µM 99.6% | [8]; at 11.0 µM 94% | [8]; at 33.0 µM 99% | [8]; at 100.0 µM 95% | [9]; [18] 99% | [9]; at 50.0 µM 98.8% | [10]; at 11.0 µM 95% | [10]; at 33.0 µM 98% | [10]; [18] 98% | [10]; at 50.0 µM 99.7% | [10]; at 100.0 µM 95% | [11]; at 11.0 µM 98% | [11]; at 33.0 µM 99% | [11]; at 100.0 µM 97% | [12]; [18] 99% | [12]; at 50.0 µM 85% | [13]; at 11.0 µM 97% | [13]; at 33.0 µM 98% | [13]; at 100.0 µM 96%
inactive: [1]; at 1.2 µM 14% | [1]; at 3.7 µM 41% | [3]; at 1.2 µM 9% | [3]; at 3.7 µM 36% | [4]; at 1.2 µM 9% | [4]; at 3.7 µM 55% | [4]; [17] 43% | [5]; at 1.2 µM 15% | [5]; at 3.7 µM 37% | [6]; at 1.2 µM 16% | [6]; at 3.7 µM 42% | [7]; [17] 64% | [8]; at 1.2 µM 2% | [8]; at 3.7 µM 23% | [9]; [17] 19% | [10]; at 1.2 µM -8% | [10]; at 3.7 µM 13% | [10]; [17] 31% | [11]; at 1.2 µM 18% | [11]; at 3.7 µM 51% | [12]; [17] 62% | [13]; at 1.2 µM 15% | [13]; at 3.7 µM 50%

O=C(Nc1ccc(Cl)cc1)OCC#CCCl
inactive: [14]; at 1.2 µM -1% | [14]; at 3.7 µM 1% | [14]; at 11.0 µM 12% | [14]; at 33.0 µM 10% | [14]; at 100.0 µM 9% | [4]; at 1.2 µM -4% | [4]; at 3.7 µM -9% | [4]; [17] 8% | [4]; at 11.0 µM -6% | [4]; at 33.0 µM 15% | [4]; [18] 7% | [4]; at 50.0 µM 10.9% | [4]; at 100.0 µM 28% | [5]; at 1.2 µM 3% | [5]; at 3.7 µM 3% | [5]; [17] 6% | [5]; at 11.0 µM 4% | [5]; at 33.0 µM 2% | [5]; [18] 18% | [5]; at 50.0 µM 2.65% | [5]; at 100.0 µM 8% | [8]; at 1.2 µM -6% | [8]; at 3.7 µM -3% | [8]; at 11.0 µM -3% | [8]; at 33.0 µM 1% | [8]; at 100.0 µM 2% | [9]; [17] 5% | [9]; [18] 7% | [9]; at 50.0 µM -19.2% | [10]; at 1.2 µM -1% | [10]; at 3.7 µM 3% | [10]; [17] 4% | [10]; at 11.0 µM 4% | [10]; at 33.0 µM 3% | [10]; [18] 23% | [10]; at 50.0 µM 18.1% | [10]; at 100.0 µM 1% | [12]; [17] 9% | [12]; [18] 46% | [12]; at 50.0 µM 6.8% | [13]; at 1.2 µM -5% | [13]; at 3.7 µM 6% | [13]; at 11.0 µM 11% | [13]; at 33.0 µM 10% | [13]; at 100.0 µM 52%
active: [2]; at 1.2 µM 76% | [2]; at 3.7 µM 92% | [2]; at 11.0 µM 97% | [2]; at 33.0 µM 98% | [2]; at 100.0 µM 98% | [3]; at 1.2 µM 89% | [3]; at 3.7 µM 96% | [3]; at 11.0 µM 98% | [3]; at 33.0 µM 98% | [3]; at 100.0 µM 98% | [7]; [17] 96% | [7]; [18] 98% | [7]; at 50.0 µM 96.7% | [15]; at 1.2 µM 95% | [15]; at 3.7 µM 98% | [15]; at 11.0 µM 99% | [15]; at 33.0 µM 99% | [15]; at 100.0 µM 99% | [11]; at 1.2 µM 83% | [11]; at 3.7 µM 94% | [11]; at 11.0 µM 97% | [11]; at 33.0 µM 98% | [11]; at 100.0 µM 98% | [16]; at 1.2 µM 93% | [16]; at 3.7 µM 96% | [16]; at 11.0 µM 98% | [16]; at 33.0 µM 98% | [16]; at 100.0 µM 98%
